# From the supplement of paper PMC8728848
# Shown is part of a subset that was picked to be rich in the strongest signals.
# B1: ECL (Erythrina cristagalli), Q6YD91 (protein)
# chain: VETISFSFSEFEPGNNDLTLQGAAIITQSGVLQLTKINQNGMPAWDSTGRTLYTKPVHIWDMTTGTVASFETRFSFSIEQPYTRPLPADGLVFFMGPTKSKPAQGYGYLGVFNNSKQDNSYQTLAVEFDTFSNPWDPPQVPHIGIDVNSIRSIKTQPFQLDNGQVANVVIKYDASSKILLAVLVYPSSGAIYTIAEIVDVKQVLPEWVDVGLSGATGAQRDAAETHDVYSWSFHASLPETND
# Tests used:
# Test in all cases: glycan array binding signal (z-score within array); higher = stronger binding
# Details in all cases: glycan notation: IUPAC condensed, linker removed
# [1] = biological target: Fuc(a1-2)Gal
# Outline: (§1)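 From the Consortium for Functional Glycomics database, 3228 arrays were curated, keeping only those whose protein sequence was available. Binding is given as a within-array Z-score averaged across arrays sharing a protein sequence and across linkers. Negative Z-scores can be read as non-binding.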
# [2] = biological target: Fuc(a1-2)Gal(b1-3)GalNAc(a1-3)[Fuc(a1-2)]Gal(b1-4)GlcNAc
# Outline: as §1
# [3] = biological target: Fuc(a1-2)Gal(b1-3)[Fuc(a1-4)]GlcNAc(b1-3)[Gal(b1-4)GlcNAc(b1-6)]Gal(b1-4)Glc
# Outline: as §1
# [4] = biological target: Fuc(a1-2)Gal(b1-4)GlcNAc(b1-2)Man(a1-3)[Fuc(a1-2)Gal(b1-4)GlcNAc(b1-2)Man(a1-6)]Man(b1-4)GlcNAc(b1-4)[Fuc(a1-6)]GlcNAc
# Outline: as §1
# [5] = biological target: Fuc(a1-2)Gal(b1-4)GlcNAc(b1-3)[Fuc(a1-3)[Gal(b1-4)]GlcNAc(b1-6)]Gal(b1-4)Glc
# Outline: as §1
# [6] = biological target: Fuc(a1-2)Gal(b1-4)GlcNAc(b1-6)GalNAc
# Outline: as §1
# [7] = biological target: Fuc(a1-2)Gal(b1-4)[Fuc(a1-3)]GlcNAc(b1-2)Man(a1-3)[Fuc(a1-2)Gal(b1-4)[Fuc(a1-3)]GlcNAc(b1-2)Man(a1-6)]Man(b1-4)GlcNAc(b1-4)[Fuc(a1-6)]GlcNAc
# Outline: as §1
# [8] = biological target: Fuc(a1-2)[Gal(a1-3)]Gal(b1-3)GlcNAc(b1-2)Man(a1-3)[Fuc(a1-2)[Gal(a1-3)]Gal(b1-3)GlcNAc(b1-2)Man(a1-6)]Man(b1-4)GlcNAc(b1-4)GlcNAc
# Outline: as §1
# [9] = biological target: Fuc(a1-2)[Gal(a1-3)]Gal(b1-3)GlcNAc(b1-6)GalNAc
# Outline: as §1
# [10] = biological target: Fuc(a1-2)[Gal(a1-3)]Gal(b1-4)GlcNAc
# Outline: as §1
# [11] = biological target: Fuc(a1-2)[GalNAc(a1-3)]Gal(b1-4)GlcNAc(b1-2)Man(a1-3)[Fuc(a1-2)[GalNAc(a1-3)]Gal(b1-4)GlcNAc(b1-2)Man(a1-6)]Man(b1-4)GlcNAc(b1-4)[Fuc(a1-6)]GlcNAc
# Outline: as §1
# [12] = biological target: Fuc(a1-2)[GalNAc(a1-3)]Gal(b1-4)[Fuc(a1-3)]GlcNAc(b1-3)GalNAc
# Outline: as §1
# [13] = biological target: Fuc(a1-3)[Gal(b1-4)]GlcNAc(b1-6)GalNAc
# Outline: as §1
# [14] = biological target: Gal(a1-3)Gal(b1-4)GlcNAc(b1-2)Man
# Outline: as §1
# [15] = biological target: Gal(b1-3)GalNAc(b1-4)Gal(b1-4)Glc
# Outline: as §1
# [16] = biological target: Gal(b1-3)[Neu5Ac(b2-6)]GalNAc
# Outline: as §1
# [17] = biological target: Gal(b1-4)GlcNAc(b1-2)Man
# Outline: as §1
# [18] = biological target: Gal(b1-4)GlcNAc(b1-2)Man(a1-3)[Gal(b1-4)GlcNAc(b1-2)Man(a1-6)]Man(b1-4)GlcNAc(b1-4)[Fuc(a1-6)]GlcNAc
# Outline: as §1
# [19] = biological target: Gal(b1-4)GlcNAc(b1-2)[Gal(b1-4)GlcNAc(b1-4)]Man(a1-3)[Gal(b1-4)GlcNAc(b1-2)[Gal(b1-4)GlcNAc(b1-6)]Man(a1-6)]Man(b1-4)GlcNAc(b1-4)GlcNAc
# Outline: as §1
# [20] = biological target: Gal(b1-4)GlcNAc(b1-2)[Gal(b1-4)GlcNAc(b1-6)]Man(a1-6)[Gal(b1-4)GlcNAc(b1-2)Man(a1-3)]Man(b1-4)GlcNAc(b1-4)[Fuc(a1-6)]GlcNAc
# Outline: as §1
# [21] = biological target: Gal(b1-4)GlcNAc(b1-3)Gal(b1-4)GlcNAc(b1-2)Man(a1-3)[Gal(b1-4)GlcNAc(b1-3)Gal(b1-4)GlcNAc(b1-2)Man(a1-6)]Man(b1-4)GlcNAc(b1-4)[Fuc(a1-6)]GlcNAc
# Outline: as §1
# [22] = biological target: Gal(b1-4)GlcNAc(b1-3)Gal(b1-4)GlcNAc(b1-2)[Gal(b1-4)GlcNAc(b1-3)Gal(b1-4)GlcNAc(b1-6)]Man(a1-6)[Gal(b1-4)GlcNAc(b1-3)Gal(b1-4)GlcNAc(b1-2)Man(a1-3)]Man(b1-4)GlcNAc(b1-4)[Fuc(a1-6)]GlcNAc
# Outline: as §1
# [23] = biological target: Gal(b1-4)GlcNAc(b1-3)Gal(b1-4)GlcNAc(b1-3)Gal(b1-4)GlcNAc(b1-2)[Gal(b1-4)GlcNAc(b1-3)Gal(b1-4)GlcNAc(b1-3)Gal(b1-4)GlcNAc(b1-6)]Man(a1-6)[Gal(b1-4)GlcNAc(b1-3)Gal(b1-4)GlcNAc(b1-3)Gal(b1-4)GlcNAc(b1-2)Man(a1-3)]Man(b1-4)GlcNAc(b1-4)[Fuc(a1-6)]GlcNAc
# Outline: as §1
# [24] = biological target: Gal(b1-4)GlcNAc(b1-3)Gal(b1-4)GlcNAc(b1-3)Gal(b1-4)GlcNAc(b1-3)Gal(b1-4)GlcNAc(b1-2)Man(a1-3)[Gal(b1-4)GlcNAc(b1-3)Gal(b1-4)GlcNAc(b1-3)Gal(b1-4)GlcNAc(b1-3)Gal(b1-4)GlcNAc(b1-2)Man(a1-6)]Man(b1-4)GlcNAc(b1-4)GlcNAc
# Outline: as §1
# [25] = biological target: Gal(b1-4)GlcNAc(b1-3)Gal(b1-4)GlcNAc(b1-3)Gal(b1-4)GlcNAc(b1-3)Gal(b1-4)GlcNAc(b1-2)[Gal(b1-4)GlcNAc(b1-3)Gal(b1-4)GlcNAc(b1-3)Gal(b1-4)GlcNAc(b1-3)Gal(b1-4)GlcNAc(b1-6)]Man(a1-6)[Gal(b1-4)GlcNAc(b1-3)Gal(b1-4)GlcNAc(b1-3)Gal(b1-4)GlcNAc(b1-3)Gal(b1-4)GlcNAc(b1-2)Man(a1-3)]Man(b1-4)GlcNAc(b1-4)[Fuc(a1-6)]GlcNAc
# Outline: as §1
binder,measurement,setting,value
B1,glycan array binding signal (z-score),[1],-0.188
same,glycan array binding signal (z-score),[2],-0.443
same,glycan array binding signal (z-score),[3],-0.094
same,glycan array binding signal (z-score),[4],-0.031
same,glycan array binding signal (z-score),[5],0.053
same,glycan array binding signal (z-score),[6],-0.165
same,glycan array binding signal (z-score),[7],-0.185
same,glycan array binding signal (z-score),[8],-0.173
same,glycan array binding signal (z-score),[9],-0.206
same,glycan array binding signal (z-score),[10],-0.306
same,glycan array binding signal (z-score),[11],-0.274
same,glycan array binding signal (z-score),[12],0.775
same,glycan array binding signal (z-score),[13],0.251
same,glycan array binding signal (z-score),[14],-0.116
same,glycan array binding signal (z-score),[15],-0.141
same,glycan array binding signal (z-score),[16],-0.546
same,glycan array binding signal (z-score),[17],-0.311
same,glycan array binding signal (z-score),[18],0.114
same,glycan array binding signal (z-score),[19],4.03
same,glycan array binding signal (z-score),[20],5.09
same,glycan array binding signal (z-score),[21],4.13
same,glycan array binding signal (z-score),[22],6.18
same,glycan array binding signal (z-score),[23],5.28
same,glycan array binding signal (z-score),[24],3.58
same,glycan array binding signal (z-score),[25],5.63
